From PubChem
KB-3-1 tox: qHTS assay for MDR1-selective chemotherapeutics: Primary screen using the parental adenocarcinoma cell KB-3-1; Potency, µM (series often up to 46.1 µM), usual class: cytotoxic; KB-3-1 viability, CellTiter-Glo ATP luminescence, 72 h; 400,000 compounds, 1.4% hits; further: on the % scale 0 is the no-effect control and ±100 the full control effect; nearly all actives have a fitted effect of over 60% in size
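KB-3-1 cells, DMEM (no phenol red) + 10% FBS; compound by pin transfer, 72 h, 37 °C. Readout: CellTiter-Glo luminescence after 10 min. Data normalized, curve-fitted.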
HT1080 IDH1KD tx: qHTS for induction of synthetic lethality in tumor cells producing 2HG: qHTS for the HT-1080-IDH1KD cell line; HT-1080 IDH1 knockdown viability, ATP luminescence, 48 h; Potency, µM (top dose mostly 46.1 µM), for inactives: top-dose activity, negative = toxicity, actives largely listed as cytotoxic; 360,000 compounds, 2% hits; AID 686971, 2013;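 further: 0% = DMSO wells and -100% = cell-free medium wells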
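HT-1080-IDH1KD cells (IDH1 knocked down), 750/well in RPMI with 5% FBS, treated with compound 48 h at 37 degrees C. Viability by CellTiter-Glo luminescence, normalised to DMSO and no-cell wells; concentration-response curves classed.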
HepG2 viability: qHTS for Inhibitors of TGF-b: Cytotox Counterscreen; 410,000 compounds, 0.76% hits; Potency, µM (series often up to 46.1 µM), inactives show at the top dose activity change, negative = cytotoxicity, actives largely listed as cytotoxic; HepG2 CAGA-GFP viability, ATP luminescence, 18 h; AID 588856, 2011
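HepG2 CAGA-GFP cells (1000/well, DMEM with 1% FBS) received compound, then TGF-beta at 500 pg/mL final, and were incubated 18 hours at 37 degrees C. Viability was read by CellTiter-Glo luminescence. Media-only wells were set as complete cell-killing and DMSO as no toxicity.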
HT1080-NT tox: qHTS for induction of synthetic lethality in tumor cells producing 2HG: qHTS for the HT-1080-NT fibrosarcoma cell line. HT-1080-NT fibrosarcoma viability, CellTiter-Glo ATP luminescence, 48 h. Potency, µM (highest dose often 46.1 µM), without a hit: at the highest dose activity, negative = less viability, actives largely listed as cytotoxic. 360,000 compounds, 1.6% hits;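 further: NT is the 2HG producing partner of a matched IDH1 knockdown line; 0% = DMSO-treated cells and -100% = media-only wells without cells; nearly all actives have a fitted effect of over 55% in size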
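Toxicity toward the 2HG-producing NT line was scored as %Activity, normalised to DMSO and no-cell wells, from CellTiter-Glo luminescence after 48 hours' treatment.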
KB-V1 cytotox: qHTS assay for MDR1-selective chemotherapeutics: Primary screen using the drug-selected MDR subline cells KB-V1; KB-V1 MDR cells viability, CellTiter-Glo, 72 h; Potency, µM (series often up to 46.1 µM), usual class: cytotoxic; 400,000 compounds, 3.4% hits; further: on the % scale 0 is the no-effect control and ±100 the full control effect; nearly all actives have a fitted effect of over 60% in size
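KB-V1 cells (P-gp-expressing MDR subline of KB-3-1) in phenol-red-free DMEM with 10% FBS were exposed to library compounds over a concentration series for 72 h at 37 degrees C. Viability read by CellTiter-Glo luminescence; concentration-effect curves fitted after normalization.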
TGFb inhibitor: qHTS for Inhibitors of TGF-b; HepG2 CAGA-GFP TGF-b/SMAD3 reporter, GFP fluorescence, 18 h; TGF-beta stimulated, 500 pg/mL final; Potency, µM (highest dose often 46.1 µM), inactives show top-dose activity, negative = inhibition, hits mostly inhibitors; 410,000 compounds, 1.2% hits; AID 588855, 2011; further: on the % scale 0 is the no-effect control and ±100 the full control effect; nearly all actives have a fitted effect of over 65% in size
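Using HEPG2 CAGA-GFP reporter cells at 1000 cells/well, we pinned test compounds, stimulated with recombinant TGF-beta (500 pg/mL final) and measured total well GFP after 18 h.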
Starred values were filed as active, the others as inactive; i = inactive; u = inconclusive; x = no result given; ! = a repeat was not active. Only some compounds are listed: those with a hit (about 6.6% of all), similar ones and a draw of the others. The call rests on the fitted dose curve; in most records, active means well fitted curve in the direction sought with a large enough effect; inconclusive means small, poorly fitted or top-dose-only effect, or another doubt; inactive means no such curve, though single readings can be large; an effect the other way counts as inactive or inconclusive. Potency means the concentration at half of the fitted maximal effect.

SMILES	KB-3-1 tox	HT1080 IDH1KD tx	HepG2 viability	HT1080-NT tox	KB-V1 cytotox	TGFb inhibitor
O=C(c1ccc(Cl)cc1)c1oc2ccccc2c1CS(=O)c1ccc(Cl)cc1 (configuration not stated)	i	1%	3%	24%	21µM*	-14%
CCOP(=O)(OCC)c1nc(-c2cccc3ccccc23)oc1NCCc1ccc(OC)cc1	u	-9%	12%	-21%	5.2µM*	-33%
COc1ccc(CCNC(=O)CSCc2ccc([N+](=O)[O-])cc2)cc1OC	i	-1%	-31%	1%	i	-13%
C#CCN1CCc2onc(-c3ccc(Br)cc3)c2C1=O	u	0%	x	-23%	18µM*	x
COc1ccc(OC)c(-n2cnc3cc(C(=O)NCCc4ccccc4)ccc32)c1	i	x	8%	x	i	1%
O=S(=O)(NCc1ccccc1)c1ccc(-c2cnc(C3CC3)o2)cc1	18µM*!	u	-32%	u	15µM*!	u
O=[N+]([O-])c1ccc(C2CCCC/C2=N\OCc2cccc(F)c2)c([N+](=O)[O-])c1 (configuration not stated)	i	-3%	-25%	-6%	10µM*	-28%
CCCCn1c(NCc2ccc(N(C)C)cc2)nc2ccccc21	i	-19%	-35%	-3%	u	16µM*
CCN(CC)C(=O)Cn1c(=O)n(-c2ccc(C)c(C)c2)c(=O)c2c(C)c(C(=O)N(CC)CC)sc21	i	x	4%	x	i	10%
Cc1cccc(NC(=S)NCc2cccn2C)c1	21µM*	u	-4%	u	i	-21%
S=C(Nc1ccc(Br)cc1Cl)N1CCCC1	x	3%	2%	3%	x	2%
COc1cccc2sc(Nc3nnc(-c4ccccc4Cl)o3)nc12	u	u	-32%	u	i	u
Cc1cc(C)n(CCc2nc(-c3ccc(F)cc3)cs2)n1	i	-3%	-11%	-3%	i	-12%
CCN(CCCNC(=O)CSc1cc(=O)n(CC)c2ccccc12)c1cccc(C)c1	u	x	-39%	x	u	u
Cn1nc(-c2ccc(NCCO)c([N+](=O)[O-])c2)c2ccccc2c1=O	u	-12%	-19%	1%	i	0%
COc1ccc(NC(=S)NC(=NS(=O)(=O)c2ccc(Cl)cc2)c2ccccc2)cc1	21µM*	-23%	9%	-11%	i	-4%
O=c1c2c(-c3ccccc3)csc2nc2c3ccccc3c(NCCN3CCOCC3)nn12	i	10µM*	-4%	15µM*	21µM*	0%
CSc1cccc(Nc2cc(C(=O)NCCCN(Cc3ccccc3)C(C)C)c3ccccc3n2)c1	i	x	10µM*	x	16µM*	u
CCn1c(Sc2ccc([N+](=O)[O-])cn2)nnc1-c1ccco1	21µM*	18µM*	-53%	12µM*	u	u
CSc1ncc(C(=O)NCc2ccc(Cl)cc2)c(C(F)(F)F)n1	i	x	-11%	x	i	-12%
O=C(Cn1c(CO)nc2ccccc21)NCc1ccc2c(c1)OCO2	i	0%	22%	15%	i	9%
CCN(CC)c1ccc2nc3ccccc3[n+](CC)c2c1	3.7µM*	23µM*	-62%	26µM*	9.2µM*	u
O=C(c1ccncc1)N(Cc1cc2ccccc2[nH]c1=O)C1CCCCC1	9.2µM*	5.6µM*	-70%	7.1µM*	u	-18%
CCOC(=O)c1cnc2c(C)c(Cl)ccc2c1Nc1ccc(N2CCOCC2)cc1	i	x	-46%	x	i	8%
COc1cnc(-c2ccccn2)nc1Oc1cccc(Cl)c1	i	2%	-17%	-2%	6.5µM*	-20%
SMILES	KB-3-1 tox	HT1080 IDH1KD tx	HepG2 viability	HT1080-NT tox	KB-V1 cytotox	TGFb inhibitor
COc1c(Br)cc([N+](=O)[O-])c(OC)c1C(=O)NC(=O)Nc1cc(Cl)cc(Cl)c1	u	u	-10%	u	6.5µM*	-21%
CCn1c(C(=O)Nc2ccccc2C(=O)OC)cc2sc(Cl)cc21	i	x	3%	x	i	-5%
COc1ccc(OC)c(S(=O)(=O)N2CCC(n3c(C)nc4cccnc43)CC2)c1	i	x	-16%	x	i	-7%
O=C(Oc1ccc(Cl)c2cccnc12)N1CCOCC1	i	3%	1%	-2%	i	-13%
CCCCC(=O)Oc1ccc2oc(-c3ccc(OC)cc3)cc(=O)c2c1	i	x	-12%	x	6.5µM*	-23%
C=C(C)CN=C1SC(C(=O)Nc2sc3c(c2C(=O)OC)CCC3)C(N)=C1C(N)=O (configuration not stated)	u	-8%	3%	-7%	9.2µM*	u
COc1cc2c(cc1OC)C(C)N(C(=O)c1nccnc1C(=O)O)CC2 (configuration not stated)	i	-9%	-23%	4%	i	-23%
Cc1cccc(OCCN2C(=O)C(=O)c3cc(C)ccc32)c1	u	u	-4%	2.9µM*	u	u
Cc1cccc(NC(=O)C(=O)NCCc2sc(-c3ccccc3)nc2C)c1C	i	x	-2%	x	i	7%
Cc1ccc(Cl)cc1N1CCN(C(=O)CN(C2CCCCC2)S(C)(=O)=O)CC1	u	21µM*	-13%	-7%	i	0%
O=C(CCCn1c(=O)c2ccccc2n(Cc2cccc(F)c2)c1=O)NCc1ccccc1Cl	i	x	-10%	x	i	-18%
COc1cc(/C=C/C=C2/CC/C(=C/C=C/c3ccc(O)c(OC)c3)C2=O)ccc1O	i	-10%	-61%	-11%	i	u
O=C(Cc1ccccc1)NCc1ccc(-n2cccc2)cc1	u	5.8µM*	-13%	5.2µM*	i	u
